# Test results published in ChEMBL document CHEMBL2218924, “A broad activity screen in support of a chemogenomic map for kinase signalling research and drug discovery” (Biochem J, 2013).
# Tests used:
# [1] = target: Platelet-derived growth factor receptor alpha (Homo sapiens) (UniProt P16234); conditions: at 1 µM
# [2] = target: Platelet-derived growth factor receptor alpha (Homo sapiens) (UniProt P16234); conditions: at 10 µM
# [3] = target: Platelet-derived growth factor receptor beta (Homo sapiens) (UniProt P09619); conditions: at 1 µM
# Sequence of Platelet-derived growth factor receptor beta (Homo sapiens) (P09619 whole entry): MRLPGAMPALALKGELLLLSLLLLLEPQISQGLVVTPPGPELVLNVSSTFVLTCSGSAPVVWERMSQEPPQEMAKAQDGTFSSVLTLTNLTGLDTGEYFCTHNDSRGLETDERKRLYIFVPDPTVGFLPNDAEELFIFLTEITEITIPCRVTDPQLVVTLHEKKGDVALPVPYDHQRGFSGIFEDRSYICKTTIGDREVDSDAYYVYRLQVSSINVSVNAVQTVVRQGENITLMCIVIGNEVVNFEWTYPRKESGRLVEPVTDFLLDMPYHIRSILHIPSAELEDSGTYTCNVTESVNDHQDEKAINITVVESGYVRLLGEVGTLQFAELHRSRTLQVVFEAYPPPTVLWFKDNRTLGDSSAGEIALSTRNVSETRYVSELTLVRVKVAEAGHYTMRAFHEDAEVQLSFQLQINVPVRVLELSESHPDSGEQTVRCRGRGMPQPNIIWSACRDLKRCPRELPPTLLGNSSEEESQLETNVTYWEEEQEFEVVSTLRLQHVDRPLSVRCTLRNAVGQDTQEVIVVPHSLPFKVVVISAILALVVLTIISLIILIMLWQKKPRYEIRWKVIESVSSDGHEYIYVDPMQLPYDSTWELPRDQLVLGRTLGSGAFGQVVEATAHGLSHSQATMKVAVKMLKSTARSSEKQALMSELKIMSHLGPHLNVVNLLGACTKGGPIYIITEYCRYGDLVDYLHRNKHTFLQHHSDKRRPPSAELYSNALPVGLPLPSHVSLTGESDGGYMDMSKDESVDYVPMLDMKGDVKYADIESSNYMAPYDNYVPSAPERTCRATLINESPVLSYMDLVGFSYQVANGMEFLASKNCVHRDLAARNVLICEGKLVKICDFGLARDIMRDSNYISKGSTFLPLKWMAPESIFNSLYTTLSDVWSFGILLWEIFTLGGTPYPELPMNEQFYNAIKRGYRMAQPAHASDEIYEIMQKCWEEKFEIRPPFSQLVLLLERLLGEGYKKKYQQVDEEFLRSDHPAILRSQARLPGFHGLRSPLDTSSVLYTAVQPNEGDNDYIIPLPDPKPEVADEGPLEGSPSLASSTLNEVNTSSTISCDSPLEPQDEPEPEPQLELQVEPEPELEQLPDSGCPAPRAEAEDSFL
# [4] = target: Platelet-derived growth factor receptor beta (Homo sapiens) (UniProt P09619); conditions: at 10 µM
# [5] = target: T1, 3-phosphoinositide-dependent protein kinase 1 (Homo sapiens) (UniProt O15530); conditions: at 1 µM
# T1 sequence (whole entry): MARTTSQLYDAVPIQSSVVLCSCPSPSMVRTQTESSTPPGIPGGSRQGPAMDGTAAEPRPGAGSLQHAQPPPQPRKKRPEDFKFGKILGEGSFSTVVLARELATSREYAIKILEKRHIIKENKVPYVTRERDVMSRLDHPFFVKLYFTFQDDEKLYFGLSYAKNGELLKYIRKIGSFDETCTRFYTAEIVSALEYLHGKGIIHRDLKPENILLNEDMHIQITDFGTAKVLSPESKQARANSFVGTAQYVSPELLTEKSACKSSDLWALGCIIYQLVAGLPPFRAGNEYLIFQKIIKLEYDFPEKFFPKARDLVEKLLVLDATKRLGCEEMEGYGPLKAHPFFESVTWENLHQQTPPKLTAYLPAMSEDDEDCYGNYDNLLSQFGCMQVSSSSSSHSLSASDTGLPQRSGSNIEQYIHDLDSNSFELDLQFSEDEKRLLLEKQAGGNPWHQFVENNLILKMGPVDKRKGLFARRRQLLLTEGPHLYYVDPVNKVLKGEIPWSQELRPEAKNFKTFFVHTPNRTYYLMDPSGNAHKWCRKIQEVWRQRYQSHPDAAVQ
# [6] = target: T1, 3-phosphoinositide-dependent protein kinase 1 (Homo sapiens); conditions: at 10 µM
# [7] = target: cAMP-dependent protein kinase catalytic subunit alpha (Homo sapiens) (UniProt P17612); conditions: at 1 µM
# [8] = target: cAMP-dependent protein kinase catalytic subunit alpha (Homo sapiens) (UniProt P17612); conditions: at 10 µM
# [9] = target: RAC-gamma serine/threonine-protein kinase (Homo sapiens) (UniProt Q9Y243); conditions: at 1 µM
# Sequence of RAC-gamma serine/threonine-protein kinase (Homo sapiens) (Q9Y243 whole entry): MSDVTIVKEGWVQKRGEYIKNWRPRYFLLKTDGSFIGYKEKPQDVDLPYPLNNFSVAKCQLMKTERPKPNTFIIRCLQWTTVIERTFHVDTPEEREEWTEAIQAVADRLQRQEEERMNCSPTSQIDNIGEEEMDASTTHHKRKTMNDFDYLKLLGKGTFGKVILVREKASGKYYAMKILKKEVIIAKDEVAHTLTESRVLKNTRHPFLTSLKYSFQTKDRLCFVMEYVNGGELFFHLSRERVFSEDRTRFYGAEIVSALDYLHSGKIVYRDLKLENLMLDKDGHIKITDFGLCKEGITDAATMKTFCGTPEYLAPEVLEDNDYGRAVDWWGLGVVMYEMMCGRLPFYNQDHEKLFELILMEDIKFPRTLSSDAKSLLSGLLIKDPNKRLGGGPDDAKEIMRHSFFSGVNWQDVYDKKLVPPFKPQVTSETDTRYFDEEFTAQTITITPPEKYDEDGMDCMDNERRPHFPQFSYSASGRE
# [10] = target: RAC-gamma serine/threonine-protein kinase (Homo sapiens) (UniProt Q9Y243); conditions: at 10 µM
# Sequence of Platelet-derived growth factor receptor alpha (Homo sapiens) (P16234 whole entry): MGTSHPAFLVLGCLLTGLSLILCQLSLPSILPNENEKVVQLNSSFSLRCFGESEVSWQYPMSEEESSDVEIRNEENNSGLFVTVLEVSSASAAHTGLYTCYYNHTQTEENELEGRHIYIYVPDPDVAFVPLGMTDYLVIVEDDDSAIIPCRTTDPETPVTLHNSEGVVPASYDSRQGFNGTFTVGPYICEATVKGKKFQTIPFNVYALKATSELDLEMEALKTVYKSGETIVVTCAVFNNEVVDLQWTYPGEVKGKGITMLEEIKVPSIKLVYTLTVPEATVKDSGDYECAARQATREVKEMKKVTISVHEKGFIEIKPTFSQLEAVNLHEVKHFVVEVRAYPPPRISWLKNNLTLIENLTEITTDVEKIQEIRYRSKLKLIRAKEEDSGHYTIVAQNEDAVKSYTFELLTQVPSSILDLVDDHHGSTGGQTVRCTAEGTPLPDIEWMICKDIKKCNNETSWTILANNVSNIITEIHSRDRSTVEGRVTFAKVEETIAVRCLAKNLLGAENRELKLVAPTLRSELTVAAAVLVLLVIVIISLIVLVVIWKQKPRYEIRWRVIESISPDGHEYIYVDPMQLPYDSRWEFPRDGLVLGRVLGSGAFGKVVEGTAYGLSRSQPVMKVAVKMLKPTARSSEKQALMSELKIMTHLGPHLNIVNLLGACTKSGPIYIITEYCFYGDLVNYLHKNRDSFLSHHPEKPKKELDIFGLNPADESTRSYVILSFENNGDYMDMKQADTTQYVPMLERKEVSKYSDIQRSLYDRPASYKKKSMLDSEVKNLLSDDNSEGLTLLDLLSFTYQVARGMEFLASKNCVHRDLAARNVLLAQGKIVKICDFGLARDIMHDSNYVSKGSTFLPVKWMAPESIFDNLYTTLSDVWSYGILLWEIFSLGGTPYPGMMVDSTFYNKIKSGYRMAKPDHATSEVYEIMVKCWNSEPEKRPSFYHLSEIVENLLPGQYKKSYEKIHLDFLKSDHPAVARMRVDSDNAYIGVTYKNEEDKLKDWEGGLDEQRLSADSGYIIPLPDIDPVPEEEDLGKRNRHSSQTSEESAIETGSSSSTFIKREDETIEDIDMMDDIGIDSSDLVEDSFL
Compound,residual activity [1],residual activity [2],residual activity [3],residual activity [4],residual activity [5],residual activity [6],residual activity [7],residual activity [8],residual activity [9],residual activity [10]
COc1ccc(CNc2nc(N(CCO)CCO)nc3c2ncn3C(C)C)cc1,101%,102%,93%,100%,100%,100%,93%,85%,72%,69%
CC(C)n1cnc2c(NCc3ccccc3)nc(NCCCO)nc21,105%,107%,98%,94%,107%,104%,98%,99%,104%,90%
Ic1cccc(CSc2nnc(-c3ccncc3)o2)c1,104%,97%,99%,97%,56%,44%,99%,79%,92%,74%
O=C1Nc2ccccc2/C1=C1/Nc2ccccc2/C1=N\OCCC(O)CO (centres undefined),79%,28%,79%,24%,29%,6%,–,38%,80%,36%
CO[C@H]1C[C@@H]2CC[C@@H](C)[C@@](O)(O2)C(=O)C(=O)N2CCCC[C@H]2C(=O)O[C@H]([C@H](C)C[C@@H]2CC[C@@H](O)[C@H](OC)C2)CC(=O)[C@H](C)/C=C(\C)[C@@H](O)[C@@H](OC)C(=O)[C@H](C)C[C@H](C)/C=C/C=C/C=C/1C,111%,102%,116%,114%,117%,126%,112%,141%,103%,98%
CCN(CC)C(=O)c1ccc(Nc2nc(OCC3CCCCC3)c3nc[nH]c3n2)cc1,65%,18%,63%,14%,20%,3%,80%,52%,–,40%
c1ccc(-c2n[nH]cc2-c2ccnc3ccccc23)nc1,–,–,96%,109%,104%,104%,–,93%,96%,96%
CO[C@@H]1[C@H](N(C)C(=O)c2ccccc2)C[C@H]2O[C@]1(C)n1c3ccccc3c3c4c(c5c6ccccc6n2c5c31)C(=O)NC4,54%,32%,46%,25%,2%,1%,–,10%,22%,14%
CC(C)n1cnc2/c(=N/c3cccc(Cl)c3)nc(NCCO)[nH]c21,105%,107%,108%,113%,96%,81%,96%,89%,95%,76%
Cn1nc2c3c(cccc31)C(=O)c1ccccc1-2,–,–,91%,88%,95%,74%,87%,90%,95%,91%
N#CCCc1ccc2c(c1)-c1[nH]c3ccc([N+](=O)[O-])cc3c1CC(=O)N2,–,–,–,–,17%,6%,–,–,–,–
CCOc1cc2ncnc(Nc3cccc(Br)c3)c2cc1OCC,–,90%,89%,91%,104%,86%,73%,86%,100%,100%
Cc1ccc(S(=O)(=O)/C=C/C#N)cc1,100%,109%,104%,107%,105%,108%,102%,102%,108%,85%
c1ccc(-c2n[nH]c3c2oc2ccccc23)cc1,33%,5%,–,–,–,–,70%,–,90%,–
O=C1NC(=O)c2c1c1c3ccccc3[nH]c1c1[nH]c3cc(Br)ccc3c21,101%,95%,89%,76%,75%,29%,97%,101%,75%,77%
CCC(=O)Nc1ccc2ncnc(Nc3cccc(Br)c3)c2c1,117%,91%,96%,92%,111%,107%,88%,102%,102%,99%
Cc1cccc(-c2[nH]c(C(C)(C)C)nc2-c2ccc3c(c2)OCO3)n1,–,–,–,–,–,–,87%,91%,–,–
N#C/C(=C(\N)Sc1ccc(N)cc1)c1ccccc1C(F)(F)F,112%,113%,98%,102%,98%,87%,79%,80%,96%,86%
c1ccc2c(-c3ccncc3)c[nH]c2c1,–,–,–,–,111%,110%,93%,50%,89%,76%

Compound,residual activity [1],residual activity [2],residual activity [3],residual activity [4],residual activity [5],residual activity [6],residual activity [7],residual activity [8],residual activity [9],residual activity [10]
O=c1cc(-c2cccc3c2Sc2ccccc2S3)oc(N2CCOCC2)c1,106%,–,111%,92%,99%,107%,102%,104%,106%,84%
Cc1cncc2cccc(S(=O)(=O)N3CCCN(C(=O)CN)C[C@H]3C)c12,–,–,100%,96%,–,–,69%,59%,100%,84%
O=C1c2ccccc2-[n+]2ccc3c([nH]c4ccccc43)c21,107%,103%,110%,102%,100%,102%,94%,98%,112%,87%
COc1cc2ncc(-c3ccccc3)nc2cc1OC,84%,27%,97%,73%,–,–,99%,74%,–,–
Cn1cc(/C=C2\C(=O)Nc3ccc(S(N)(=O)=O)cc32)c2ccccc21,77%,33%,98%,51%,76%,32%,93%,57%,88%,81%
Cc1cc2ncc(-c3ccccc3)nc2cc1C,–,–,99%,96%,–,–,86%,75%,90%,87%
Oc1ccc(-c2nc(-c3ccc(F)cc3)c(-c3ccncc3)[nH]2)cc1,117%,105%,111%,97%,108%,94%,–,–,107%,77%
COc1cc2ncnc(Nc3ccc(NC(=O)c4ccccc4)cc3)c2cc1OC,–,81%,–,102%,–,106%,71%,85%,–,102%
O=C(O)c1ccc2c3c1cccc3c(=O)n1c3ccccc3nc21,113%,114%,–,108%,108%,82%,73%,89%,102%,82%
Cc1cc(Nc2nc(-c3ccccc3)nc3ccccc23)n[nH]1,–,26%,79%,28%,94%,39%,–,70%,–,46%
COc1ccc(S(=O)(=O)N(CCO)c2ccccc2CN(C)C/C=C/c2ccc(Cl)cc2)cc1,109%,95%,109%,104%,119%,114%,105%,–,104%,56%
COc1cc2ncnc(N3CCN(C(=O)Nc4ccc(Oc5ccccc5)cc4)CC3)c2cc1OC,26%,6%,–,–,106%,116%,102%,–,94%,112%
N#CC(C#N)=C(N)/C(C#N)=C/c1ccc(O)cc1,119%,–,99%,–,–,–,82%,63%,–,–
O=[N+]([O-])c1ccc(-c2nc(-c3ccc(F)cc3)c(-c3ccncc3)[nH]2)cc1,114%,114%,103%,111%,117%,100%,97%,82%,98%,75%
CC(=O)O/N=C1\C(=C2\C(=O)Nc3cc(Br)ccc32)Nc2ccccc21,102%,79%,86%,52%,91%,67%,86%,93%,98%,79%
CC(=O)c1ccc(N2CCOCC2)cc1O,–,107%,112%,105%,–,–,87%,96%,106%,104%
O=C(Nc1cccc(Nc2nccc(Nc3cccc(C(F)(F)F)c3)n2)c1)C1CC1,107%,88%,99%,70%,100%,93%,75%,106%,89%,67%
COc1cc2ncnc(Nc3ccc(O)c(Br)c3)c2cc1OC,103%,78%,105%,83%,97%,76%,88%,90%,101%,80%
CC[n+]1c(/C=C/N(C)c2ccccc2)n(-c2ccccc2)c2ccc(-c3nc4ccccc4s3)cc21,117%,94%,103%,125%,121%,149%,110%,146%,105%,65%
